Only a sample is shown.
aSyn UTR act: Activators working through SNCA 5'UTR binding (MLPCN) | alpha-synuclein 5'UTR reporter, activators screen | activity score, % (tested at 7.5 µM), hits read low | AID 1814 | hit rate 7.1% among 300,000; in the data active = activity score below about -60%
Each line names hits and unclear results; the compound was inactive in the other large screens.

CCOC(=O)c1ccc(-c2ccc(CO)o2)cc1	aSyn UTR act -132
CC(C)(C)Cc1nnc(NC(=O)c2ccco2)s1	aSyn UTR act -77.1
Cc1ccc(/C=C2\SC(=S)N(CCCC(=O)Nc3ccccn3)C2=O)cc1	none
Cc1[nH]cnc1C(=O)N/N=C/c1c(Cl)cccc1Cl	aSyn UTR act -73
O=C(N/N=C/c1cn(-c2ccccc2)nc1-c1cc2ccccc2o1)c1ccccc1Br	aSyn UTR act -114.8
Cc1cc(NS(=O)(=O)c2ccc(NC(=O)Nc3ccc4c(c3)OCO4)cc2)no1	aSyn UTR act -70.9
O=C(Nc1nc2c(Cl)cccc2s1)c1ccc([N+](=O)[O-])o1	aSyn UTR act -80.3
O=[N+]([O-])c1ccc(/C=C2\CCC(C3=CCCC3)=C2N2CCOCC2)cc1	aSyn UTR act -74
O=C(Nc1ccc(OC(F)F)c(Cl)c1)c1cccc(OC(F)F)c1	aSyn UTR act -83
CCCc1n[nH]c2c1/C(=N/O)CC(c1ccccc1)C2 (stereo not drawn)	none
O=C(Nc1ccc2nn(-c3ccccc3)nc2c1)c1cccs1	aSyn UTR act -178
Cn1cc(C(=O)Nc2ccccn2)c(=O)c2ccccc21	aSyn UTR act -114
COc1cc(C)c(C(C)C)cc1S(=O)(=O)n1cnc(C)c1	none
Cc1cc(/C=C2\C(=O)NN(c3ccccc3)C2=O)c(C)n1-c1ccccc1O	aSyn UTR act -132
O=C(NCCc1ccccc1)C(=O)c1c[nH]c2ccccc12	aSyn UTR act -199.5
Cc1cc(NC(=S)NC(=O)CC(C)C)ccc1Br	aSyn UTR act -155
N#Cc1ccc(CO/N=C/c2ccccc2)cc1	aSyn UTR act -95
COCc1nc(-c2ccc(-c3ccc(OC)cc3)nc2OC)no1	aSyn UTR act -123
CCN(CC)C(=O)c1cc(-c2ccc(Br)cc2)on1	aSyn UTR act -152
O=C(Nc1cccc(NC(=O)c2ccccc2Cl)c1)c1ccc([N+](=O)[O-])o1	none
Cn1cccc1C(=O)NCCc1ccc(Cl)cc1	aSyn UTR act -162.4
Cc1cccc(C(=O)Nc2ccc3ccccc3c2)c1	aSyn UTR act -111
COC(=O)c1ccccc1NC(=O)c1cc2ccccc2o1	aSyn UTR act -78.9
CC(=O)c1ccc(OCc2cc(C(=O)N(C)CCOc3ccc(C)cc3)no2)cc1	aSyn UTR act -170
COc1ccc(C(=O)Nc2nc(-c3cccs3)cs2)cc1	aSyn UTR act -91.3
COc1cccc2cc(C(=O)NCCc3ccccc3)oc12	aSyn UTR act -83.5
c1cc2c(cc1-c1csc(NNC3=NCCCCC3)n1)OCCO2	aSyn UTR act -70
Cc1cc(OCc2cc(C(=O)N(C)C3CCOCC3)no2)cc(C)c1Cl	aSyn UTR act -127.9
Cc1cc(-c2ccccc2)nc(Cl)c1C#N	aSyn UTR act -80
O=[N+]([O-])c1c(Nc2ccccc2O)cc(N2CCOCC2)c2nonc12	none
Cc1nc2c(C(=O)N3CCCCC3)cnn2c(C)c1Cc1ccccc1F	aSyn UTR act -117.2
O=C(CSCc1ccco1)c1ccc(Cl)s1	aSyn UTR act -116
O=C(Nc1ccccc1Br)c1cc(=O)c2ccccc2o1	aSyn UTR act -183.7
O=C(Nc1ccccc1)C1=C[C@@H](c2ccccc2)C[C@@H](OCc2ccc(CO)cc2)O1	aSyn UTR act -94
Cc1ccc(-c2nc(N/N=C/c3ccccc3[N+](=O)[O-])c3ccccc3n2)cc1	aSyn UTR act -267.0
CCC(=O)Nc1ccc(-c2cc3ccccc3oc2=O)cc1	none
CCOC(=O)c1c2c(n(C)c1C)C(=O)C(=O)c1ccc(Br)cc1-2	none
CC(=O)c1c(C)[nH]c(C(=O)Nc2nc(-c3ccccc3)c(C)s2)c1C	aSyn UTR act -76.4
Cc1ccc(NC(=O)NCCN2C(=O)C3C4C=CC(C4)C3C2=O)cc1 (stereo not drawn)	aSyn UTR act -80.9
COc1ccc2oc(=N)c(C(=O)Nc3ccc(C)cc3)cc2c1	aSyn UTR act -101
Cc1cc(C)n(-c2nnc3c4ccccc4n(C)c3n2)n1	aSyn UTR act -69
Cc1ccc(C(C)C)c(OCc2ccc(C(=O)N/N=C/c3ccc(O)cc3O)cc2)c1	none
COc1ccc(C(=O)Nc2nccs2)cc1[N+](=O)[O-]	aSyn UTR act -74
CC1CCCCN1C(=O)CSc1nnc(-c2ccc(Cl)s2)o1 (stereo not drawn)	aSyn UTR act -69.4
O=C(c1nc2ccccc2[nH]1)c1ccccc1[N+](=O)[O-]	aSyn UTR act -73.7
Brc1ccc(-c2nc(N/N=C/c3cccnc3)c3ccccc3n2)cc1	aSyn UTR act -92.3
C/C(=N\NC(=O)c1csc(C)c1C)c1ccc(C)s1	aSyn UTR act -93
CC(C)(C)n1ncc2c(=O)n(CC(=O)NC3CCCCC3)cnc21	aSyn UTR act -108.0
O=C(Nc1nc2cc3c(cc2s1)OCCO3)c1ccc([N+](=O)[O-])o1	aSyn UTR act -301.1
N#C/C(=C/c1ccc(N2CCCCC2)o1)c1cccc(F)c1	aSyn UTR act -334
Oc1ccc(/C=N\Nc2nncc(-c3ccccc3)n2)cc1	aSyn UTR act -174.0
Cc1nn(-c2ccccc2)c2sc(C(=O)N3CCCCC3)cc12	aSyn UTR act -67.7
O=C1c2ccccc2NC(c2ccccc2O)N1c1ccc(F)cc1 (stereo not drawn)	aSyn UTR act -98
Cn1ncc(Cl)c1C(=O)Nc1ccc2c(c1)CCC2	aSyn UTR act -138.1
O=[N+]([O-])c1ccc(/C=C/c2ccc3cccc([N+](=O)[O-])c3n2)cc1	aSyn UTR act -92.2
CSc1ncc(-c2ccc(Cl)cc2)[nH]1	aSyn UTR act -145.0
Cc1cccc(N/N=C(\C(N)=O)C2=NC(C)(C)Cc3ccccc32)c1	none
CC(=O)c1cccc(NC(=O)c2cc3nc(C)cc(C)n3n2)c1	aSyn UTR act -138.5
COc1ccc(NC(=O)Nc2ccccc2F)c([N+](=O)[O-])c1	aSyn UTR act -139.4
COc1ccc(C(=O)Nc2nc3ccccc3[nH]2)cc1	none
c1csc(-c2noc(CN3CCc4sccc4C3)n2)c1	aSyn UTR act -69.3
O=C(Nc1cccn2ncnc12)c1ccccc1	aSyn UTR act -64.7
COc1ccc(C2=Nc3ccccc3OC2)cc1	aSyn UTR act -189.5
On1c(-c2ccccc2)nc2ccc(Cl)cc21	aSyn UTR act -149
COC(=O)CNc1c(-c2ccccc2)nc2ccc(Br)cn12	aSyn UTR act -69
O=C(Nc1nnc(CCc2ccccc2)s1)c1cccs1	aSyn UTR act -79.8
O=C(Nc1ccc(Cl)cn1)Nc1ccccc1Cl	aSyn UTR act -87.0
Oc1cccc(Nc2c3ccccc3nc3ccccc23)c1	aSyn UTR act -81
O=C(c1ccc2oc(CCCc3ccccc3)nc2c1)N1CCCC1	aSyn UTR act -140.9
COc1ccc2o/c(=N\O)c(C(=O)Nc3ccc(C)cc3)cc2c1	aSyn UTR act -282
COc1cc(NC(=O)c2ccccc2Cl)ccc1NC(=O)c1cccs1	aSyn UTR act -143
COc1cc(N=Nc2ccc3ccccc3c2)ccc1O	aSyn UTR act -144.2
Cc1cc(NC(=O)/C=C/c2ccccc2Cl)n(-c2nc3ccccc3[nH]2)n1	aSyn UTR act -111
CCN(CC)CCOC(=O)c1ccc(NC(=O)CCCN2C(=O)S/C(=C/c3ccc(OC)cc3)C2=S)cc1	none
Cc1ccc(NC(=O)C(=O)NC2CCCCC2)cc1	aSyn UTR act -149.3
COc1cc(NC(=S)NC(=O)c2c(OC)cccc2OC)ccc1NC(=O)c1cccs1	aSyn UTR act -95
O=[N+]([O-])c1cccc2ccc(/C=C/c3cccc(Br)c3)nc12	aSyn UTR act -107
Cn1c(=NC(=O)C2=NNC(=O)CC2)sc2ccccc21	none
CCC(C)(C)c1ccc(Oc2cccc(C(=O)O)c2)cc1	aSyn UTR act -95
